Granule exo inh: lytic granule exocytosis inhibition | TALL-104 LAMP-1 surface exposure, flow cytometry; cells stimulated with thapsigargin and PMA | inhibition, % at 10 µM | 360,000 compounds, 0.66% hits | AID 651702;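 active means inhibition above about 55%, limit read from the data; inconclusive means no clear call, values can overlap the other calls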
NPR2 activator: GC-B (human) receptor activation; HEK293-GC-B cells, CNP EC30, cGMP TR-FRET; 0% at EC30 CNP, 100% saturating CNP; activation, % at 10 µM; 370,000 compounds, 0.11% hits;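 active means activation at 10 µM reaching about 35% in either raw or pattern-adjusted values, limit read from the data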
Myeloid diff MLP: compounds promoting myeloid differentiation; ER-HoxA9 myeloid progenitors, lysozyme-GFP differentiation, flow cytometry; calls only at 10 µM; 360,000 compounds, 1% hits;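 active means normalized GFP-positive differentiation at or above the plate's own cutoff, the solvent-only control mean plus 3 SD; inconclusive means no clear call, values can overlap the other calls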;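 further: cells exposed to compound for four days before flow analysis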
GC-A act: GC-A (human) enzyme activation. P16066. HEK293 GC-A cells, cGMP TR-FRET, EC30 ANP; 0% at EC30 ANP, 100% saturating ANP. activation, % at 10 µM. 370,000 compounds, 0.14% hits. AID 1671463; in the data active means activation above about 40%
Myeloid diff: promotes myeloid progenitor differentiation; shares compounds with Myeloid diff MLP; ER-HoxA9 myeloid progenitors, GFP/Mac1 double-positive flow; calls only; 2,300 compounds, 2% hits; AID 651706;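 active means share of green or green-and-red cells above 9 and 9% in run 1 or 4 and 3% in run 2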
GFP autofluor: compound fluorescence in myeloid differentiation counter-screen; shares compounds with Myeloid diff MLP; ER-HoxA9 myeloid progenitors, no estrogen, GFP autofluorescence flow cytometry; vehicle wells 0%, positive control 100%; fluorescence response, % (no concentration beside the values); 2,300 compounds, 7.4% hits; AID 651707;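 active means over 5% cells positive for green fluorescent reporter, or over 2% positive for both it and APC stain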
Numbers stand for hits; i = inactive; ? = inconclusive; nt = no result given; + = active, no number. Rows were chosen to be rich in hits. Some 1.8% of all compounds tested hit in one or more screens of this group.

SMILES | Granule exo inh | NPR2 activator | Myeloid diff MLP | GC-A act | Myeloid diff | GFP autofluor
CC(=O)Oc1ccc2c(c1)CCC1C2CCC2(C)C(OC(C)=O)CCC12 (stereo not given) | i | i | i | i | nt | nt
COc1ccccc1CC1(C)NC(=O)N(CC(=O)N2CC(C)OC(C)C2)C1=O (stereo not given) | i | i | i | i | i | i
Cc1ccc(-n2c(SCC(=O)Nc3ccc(S(=O)(=O)Nc4cc(C)nc(C)n4)cc3)nnc2-c2ccc(C(C)(C)C)cc2)cc1 | nt | i | nt | i | nt | nt
Cc1ccc(-n2c(SCC(=O)Nc3ccccc3-c3ccccc3)nnc2-c2cnccn2)cc1 | nt | i | nt | i | nt | nt
O=C(Nc1ccc(N2CCOCC2)cc1)c1ccc([N+](=O)[O-])o1 | i | i | + | i | i | i
CCCCC(=O)OCC(=O)c1cc(C)n(-c2c(C)n(C)n(-c3ccccc3)c2=O)c1C | i | i | i | i | i | i
COc1cc(CSc2nnnn2-c2ccc(C)cc2)cc(OC)c1OC | i | i | i | i | i | i
O=C(c1cc(Cl)cc(Cl)c1)N1CC[C@H]2[C@H](CCCN2Cc2cc(F)cc(F)c2)C1 | nt | i | nt | i | nt | nt
CC1(C(=O)NS(=O)(=O)c2ccc(C#N)cc2)CCN1C(=O)Cc1ccc(Cl)cc1Cl (stereo not given) | i | i | i | i | nt | nt
COCOc1cccc(CN2CCC2(C)C(=O)Nc2cc(OC)ccc2OC)c1 (stereo not given) | i | i | i | i | nt | nt
Cc1cc2c(n1-c1ccc(Br)cc1)CC(C)(C)CC2=O | i | i | i | i | i | i
N#Cc1c(N)nc(SC2CCCCC2=O)c(C#N)c1-c1ccco1 (stereo not given) | i | i | i | i | i | i
C[C@@H]1CN([C@@H](C)CO)C(=O)CCCn2nncc2CO[C@H]1CN(C)CC1CCCCC1 | nt | i | nt | i | nt | nt
COc1ccc2[nH]c3c(c2c1)CCNC3c1ccc([N+](=O)[O-])o1 (stereo not given) | i | i | + | i | i | 99
O=C(O)CCC1(C(=O)O)OCCc2ccccc21 (stereo not given) | i | i | i | i | i | i
CCN(CC)c1cc(C)c2cc(NC(=O)c3ccc(Br)o3)ccc2n1 | i | i | i | i | nt | nt
CCOC(=O)C1CCN(C(c2ccccn2)c2c(C)[nH]c3ccccc23)CC1 (stereo not given) | i | i | i | i | nt | nt
C(#Cc1ccccc1)C[N+]1(CC#Cc2ccccc2)CCCC1 | i | i | ? | i | nt | nt
COc1cccc(C(=O)NC(=S)Nc2ccccc2N2CCCCC2)c1 | i | i | + | i | i | i
C[C@H](O)[C@@H]1C(=O)N2CCc3ccc(-c4ccccc4)cc3[C@@H]2C[C@@H]1N(C)C(=S)Nc1ccc(F)cc1 | i | i | i | i | i | 87
CCNC(=S)N(CCc1c(C)[nH]c2ccccc12)Cc1cc(OC)c(OC)c(OC)c1 | i | i | i | i | i | i
Cc1cc(S(=O)(=O)N(Cc2ccccc2F)C2CC2)ccc1-n1cnnn1 | i | i | i | i | i | i
Cc1ccc(/C=C/C(=O)N2CCc3ccccc32)o1 | i | i | i | i | i | i
CCOc1ccc(CCN2C(=O)C(=O)N([C@@H](Cc3ccccc3)CN3CCC[C@H]3CN3C(=O)C(=O)NC[C@@H]3CC(C)C)C[C@@H]2Cc2ccc(O)cc2)cc1 | i | i | i | i | i | i
N#C/C(=C(/O)COc1ccccc1)c1nc2ccccc2s1 | i | i | i | i | nt | nt
SMILES | Granule exo inh | NPR2 activator | Myeloid diff MLP | GC-A act | Myeloid diff | GFP autofluor
CC(C)(C)OC(=O)C[C@@H]1C/C=C\C[C@H](CC(=O)N[C@H](CO)Cc2ccccc2)C(=O)N[C@@H](Cc2ccccc2)COC1=O | i | i | i | i | i | i
Cc1cccc(NCCNc2cccc(C)c2)c1 | i | i | i | i | nt | nt
COc1cc(/C=C(/C#N)C(=O)NC(C)c2ccccc2)cc(OC)c1O (stereo not given) | i | i | i | i | nt | nt
CSc1nnc2c3cc(F)ccc3n(Cc3ccccc3)c2n1 | i | i | i | i | nt | nt
CCC(=O)Nc1cccc(NC(=O)c2ccccc2Cl)c1 | i | i | i | i | i | i
CCCCN(CCCNC(=S)NCCCc1cnc[nH]1)c1ccc(Br)cn1 | i | i | i | i | nt | nt
Cc1ccccc1CN1CCCCC(NC(=O)Nc2cccc(F)c2)C1=O (stereo not given) | nt | i | nt | i | nt | nt
CCOC(=O)[C@]12CCCC=C1N(Cc1ccco1)C(=O)[C@H](CC(=O)NCC13CC4CC(CC(C4)C1)C3)C2 | i | i | i | i | nt | nt
CCn1nc(C(=O)OCC(=O)Nc2nc(-c3ccc(OC)cc3)cs2)c2ccccc2c1=O | i | i | + | i | i | i
Cn1c(N)c(C(=O)COC(=O)c2ccccc2C(=O)c2ccc(Cl)cc2)c(=O)n(C)c1=O | i | i | i | i | i | i
COc1ccc2c(c1)C(CC(C)=O)N(c1ccc(-c3cnc(OC)nc3)cc1)C(c1ccsc1)=C2 (stereo not given) | i | i | i | i | nt | nt
COc1ccc([C@H]2OC(=O)C[C@H]2C(=O)N2CCN(C(=O)C3CCCO3)CC2)cc1OC (stereo not given in full) | nt | i | nt | i | nt | nt
CC(C)CN(C(=O)COc1ccc(Br)cc1C=O)C1CCS(=O)(=O)C1 (stereo not given) | i | i | i | i | nt | nt
Cc1cccc(Nc2nc(NCC3CCCO3)nc(N)c2[N+](=O)[O-])c1 (stereo not given) | i | i | + | i | i | i
C=CCC[C@H](CCCCC)OC(=O)/C=C/[C@H](O)[C@@H](O)C[C@H](O)CC=C | i | i | i | i | nt | nt
N#CCC(=O)N/N=C/c1cn(Cc2ccccc2C#N)c2ccccc12 | i | i | i | i | nt | nt
CN(C)CCN1CCc2ccccc21 | i | i | + | i | i | i
Cc1cc(C(=O)NC2CCCc3c2cnn3-c2cccc(C)c2C)no1 (stereo not given) | i | i | + | i | i | i
COCOCCn1cc(CN2CCS(=O)(=O)N(Cc3ccc(-c4ccc(Cl)cc4)cc3)C(CC(C)C)C2=O)nn1 (stereo not given) | i | i | + | i | i | i
Cn1c(SCC(=O)Nc2ccccc2-c2ccccc2)nnc1-c1ccccc1 | nt | i | nt | i | nt | nt
CN1CCN(c2cc3c(c4c2[nH]c2ccccc24)C(=O)CC(C)(C)C3)CC1 | i | i | i | i | i | i
COc1ccc(N(CC(=O)NCc2ccc3c(c2)OCO3)S(=O)(=O)c2ccc(O)c(C(=O)O)c2)cc1 | i | i | i | i | nt | nt
c1cnc(N2CCN(c3nc4ccccc4n4cnnc34)CC2)nc1 | i | i | i | i | i | i
O=c1cc(-c2ccccc2Cl)oc2c(Br)ccc(O)c12 | i | i | + | i | i | i
O=C(NCCCn1ccnc1)C(=O)NC1CCCCC1 | i | i | + | i | i | i
SMILES | Granule exo inh | NPR2 activator | Myeloid diff MLP | GC-A act | Myeloid diff | GFP autofluor
COc1ccc(C(=O)Nc2cccc(N(C)S(C)(=O)=O)c2)cc1OC | i | i | i | i | i | i
N#C/C(=C\c1ccc([N+](=O)[O-])o1)c1nc2ccccc2[nH]1 | nt | i | nt | i | nt | nt
COC(=O)COc1ccc(S(=O)(=O)Nc2ccc3c(c2)OCO3)cc1Cl | i | i | + | i | i | i
CCOC1CCCc2oc(-c3ccsc3)c(-c3cnc(OC)nc3)c21 (stereo not given) | i | i | i | i | nt | nt
COc1ccc2c(c1)C(CC(C)=O)N(c1ccc(-c3cccs3)cc1)C(c1ccsc1)=C2 (stereo not given) | i | i | + | i | i | i
Cn1cc(-c2cccc(C(F)(F)F)c2)cc(C#N)c1=O | i | i | + | i | i | i
O=C(NC1CCCCC1)C(Cc1ccccc1)NS(=O)(=O)c1cccs1 (stereo not given) | i | i | i | i | i | i

Screens (PubChem)
